{
  "source": "PubChem BioAssay (Tox21)",
  "note": "Inconclusive results are not listed. Where a call stands in place of a potency, no number is given. Calls of active or inactive are those of the source. Calls follow the shape of the dose curve; as a rule, active = well fitted cell-killing curve with a large enough effect in the repeat runs; inconclusive = weak or mixed curves; inactive = flat fitted curve, though single readings scatter.",
  "data": [
    {"assay": "qHTS assay to identify small molecule antagonists of the estrogen related receptor (ERR) signaling pathway from Tox21 library - cell viability counter screen (AID 1224834); also: nearly all actives have a fitted effect of over 30% in size", "conditions": "ERR reporter cells viability, CellTiter-Fluor, 17.5 h; series mostly up to 92.4 µM", "from_the_text": "National Center for Advancing Translational Sciences [NCATS]\nNIH Chemical Genomics Center [NCGC]\nU.S. Environmental Protection Agency [EPA]\nNational Institutes of Environmental Health Sciences [NIEHS]\nNational Toxicology Program [NTP]\nU.S. Food and Drug Administration [FDA]\nEstrogen related receptors (ERRs), the first orphan nuclear receptors discovered, play an important role in the control of cellular energy metabolism. ERRs are required for high-energy production in response to the environmental challenges. ERR-alpha was also identified as an adverse marker for breast cancer progression; ERR-alpha-positive tumors have a poor prognosis. To screen and to identify environmental compounds that perturb the ERR signaling pathways could provide valuable information for potential therapeutic or preventive measures in the treatment of metabolic disease. To differentiate true ERR antagonists or agonist from cytotoxic substances, the assay is multiplexed with cell viability assay.\nTox21 Assay Protocol Summary:\nThe ERR cells were dispensed at 2,000 cells/5 ul/well in 1536-well white plates using a Multidrop dispenser. After the assay plates were incubated at a 37 C/5% CO2 incubator for 6 hours, 23 nL of compounds dissolved in DMSO, positive and negative controls or DMSO only was transferred to the assay plate by a pin tool. The plates were incubated at 37 C for 17.5 hours. 1 ul/well of CellTiter-Fluor reagent was added into the assay plates using a Flying Reagent Dispenser. After 30-minute incubation at 37 C/5% CO2, the fluorescence intensity in the plates was measured using a ViewLux plate reader.", "values": [
      {"smiles": "CC(C)CCCCOC(=O)c1ccccc1C(=O)OCCCCC(C)C", "Potency": "inactive"},
      {"smiles": "COCCOCCOCCOCCO", "Potency": "inactive"},
      {"smiles": "N[C@@H](COP(=O)(O)O)C(=O)O", "viability change, negative = cytotoxic": "-0.524% [at 19 µM] (inactive)"},
      {"smiles": "Cc1ccc(S(=O)(=O)O)c(C)c1", "Potency": "inactive"},
      {"smiles": "CCCC/C=C\\CCCCCCCCCC=O", "Potency": "inactive"},
      {"smiles": "CCCCNC1CC(C)(C)NC(C)(C)C1", "Potency": "inactive"},
      {"smiles": "CC(CO)c1ccccc1", "note": "(stereo not given)", "Potency": "inactive"},
      {"smiles": "CCC(C=O)CC", "Potency": "inactive"},
      {"smiles": "CC(=O)OC(C)OC(=O)C(C)c1ccc(-c2ccccc2)c(F)c1", "note": "(stereo not given)", "Potency": "inactive"},
      {"smiles": "NCCN1CCOCC1", "Potency": "inactive"},
      {"smiles": "CC(=O)Nc1ccc(S(=O)(=O)Cl)cc1", "Potency": "inactive"},
      {"smiles": "COC(=O)CCCCCCCC(=O)OC", "Potency": "inactive"},
      {"smiles": "O=C(O)c1cc(Br)c(O)c(Br)c1", "Potency": "inactive"},
      {"smiles": "COc1ccc(C2CNC(=O)C2)cc1OC1CCCC1", "note": "(stereo not given)", "Potency": "inactive"},
      {"smiles": "CCn1ccc(NS(=O)(=O)c2ccc(N)cc2)nc1=O", "Potency": "inactive"},
      {"smiles": "CCOCCOCCOCC", "Potency": "inactive"},
      {"smiles": "CC(=O)c1ccc2c(c1)Cc1ccccc1-2", "Potency": "inactive"},
      {"smiles": "O=P(O)(O)OP(=O)(O)O", "Potency": "inactive"},
      {"smiles": "CCCCCCOc1ccccc1C(N)=O", "Potency": "inactive"},
      {"smiles": "NCCS", "Potency": "inactive"},
      {"smiles": "O=C(/N=N/C(=O)OCc1ccccc1)OCc1ccccc1", "Potency": "inactive"},
      {"smiles": "c1ccc2nccnc2c1", "Potency": "inactive"},
      {"smiles": "COC(=O)[C@@H]1[C@H]2C[C@H]3c4[nH]c5ccccc5c4CCN3C[C@@H]2CC[C@@H]1O", "Potency": "inactive"},
      {"smiles": "CCN(C)C(=O)Oc1cccc([C@H](C)N(C)C)c1", "Potency": "inactive"},
      {"smiles": "CC(=O)NCc1c(I)c(NC(C)=O)c(I)c(C(=O)O)c1I", "Potency": "inactive"},
      {"smiles": "Cc1cccc(C)c1NC(=O)c1ccccc1C(=O)O", "Potency": "inactive"},
      {"smiles": "Cc1ccc2ccc(Cl)cc2n1", "Potency": "inactive"},
      {"smiles": "CN(CCOc1ccc(NS(C)(=O)=O)cc1)CCc1ccc(NS(C)(=O)=O)cc1", "Potency": "inactive"},
      {"smiles": "O=S(=O)(O)CCN1CCN(CCO)CC1", "Potency": "inactive"},
      {"smiles": "O=C(CCN1CCN(CCO)CC1)N1c2ccccc2Sc2ccc(C(F)(F)F)cc21", "Potency": "inactive"},
      {"smiles": "On1nnc2ccccc21", "Potency": "inactive"},
      {"smiles": "C=CC(OCC)OCC", "Potency": "inactive"},
      {"smiles": "CN(C)C(=O)CNC(=O)Cc1ccccc1", "Potency": "inactive"},
      {"smiles": "C=Cc1ccccn1", "Potency": "inactive"},
      {"smiles": "CC(C)=CCOC(=O)c1ccccc1", "Potency": "inactive"},
      {"smiles": "CC(C)(C)c1n[nH]c(=S)n(N)c1=O", "Potency": "inactive"},
      {"smiles": "CC(CC=O)CCCC(C)(C)O", "note": "(stereo not given)", "Potency": "inactive"},
      {"smiles": "CC(C)CC(=O)O", "Potency": "inactive"},
      {"smiles": "OCCC(F)(F)C(F)(F)C(F)(F)C(F)(F)C(F)(F)C(F)(F)C(F)(F)C(F)(F)F", "Potency": "inactive"},
      {"smiles": "CCOC(=O)c1ncn2c1CN(C)C(=O)c1cc(F)ccc1-2", "Potency": "inactive"}
    ]}
  ]
}
